Source: PubChem BioAssay (Tox21)
Inconclusive results are not listed. The source made the active and inactive calls. Unless noted, calls follow the shape of the dose curve; as a rule, active = well fitted curve in the direction sought with a large enough effect in the repeat runs; inconclusive = weak or mixed curves; inactive = no such curve, though single readings can be large; an effect the other way counts as inactive or inconclusive.

What was measured:
[1] = qHTS assay to identify small molecule agonists of the peroxisome proliferator-activated receptor delta (PPARd) signaling pathway - cell viability counter screen (AID 743211); also: nearly all actives have a fitted effect of over 55% in size
Procedure, shortened: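 Luminescent ATP viability assay (CellTiter-Glo, 30 min RT) in UAS-bla HEK293H cells carrying the PPAR delta reporter construct, 3000 cells/well, after a 17 h compound treatment at 37 C.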

[2] = qHTS assay to identify small molecule antagonists of the peroxisome proliferator-activated receptor delta (PPARd) signaling pathway - cell viability counter screen (AID 743213); also: nearly all actives have a fitted effect of over 50% in size
Procedure, shortened: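 Cytotoxicity counter screen: CellTiter-Glo luminescence read 30 min after addition, in the same wells as the reporter assay. There, PPARd UAS-bla HEK293H cells (3000/well) were treated 17 h at 37 C with compound and 300 nM L165041.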

[3] = qHTS assay to identify small molecule agonists of the farnesoid-X-receptor (FXR) signaling pathway - cell viability counter screen (AID 743218); also: nearly all actives have a fitted effect of over 45% in size
Procedure, shortened: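 Readout: CellTiter-Glo luminescence, 30 min RT, multiplexed after the FXR-bla FRET reading. HEK 293T FXR-UAS-bla cells received compound 5 h post-plating and were incubated 16 h at 37 C.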

[4] = qHTS assay to identify small molecule antagonists of the farnesoid-X-receptor (FXR) signaling pathway - cell viability counter screen (AID 743221; active = well fitted cell-killing curve with a large enough effect in the repeat runs, not every such curve was filed as active; also: nearly all actives have a fitted effect of over 50% in size)
Procedure, shortened: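 In GeneBLAzer FXR-UAS-bla HEK 293T cells stimulated with 50 uM chenodeoxycholic acid (final), compounds acted for 16 h at 37 C. Viability was assessed afterwards by CellTiter-Glo luminescence.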

[5] = target: Vitamin D3 receptor (Homo sapiens) (UniProt P11473); assay: qHTS assay to identify small molecule agonists of the vitamin D receptor (VDR) signaling pathway (AID 743222; calls by dose curve)
Chain of Vitamin D3 receptor (Homo sapiens) (P11473 whole entry, looked up): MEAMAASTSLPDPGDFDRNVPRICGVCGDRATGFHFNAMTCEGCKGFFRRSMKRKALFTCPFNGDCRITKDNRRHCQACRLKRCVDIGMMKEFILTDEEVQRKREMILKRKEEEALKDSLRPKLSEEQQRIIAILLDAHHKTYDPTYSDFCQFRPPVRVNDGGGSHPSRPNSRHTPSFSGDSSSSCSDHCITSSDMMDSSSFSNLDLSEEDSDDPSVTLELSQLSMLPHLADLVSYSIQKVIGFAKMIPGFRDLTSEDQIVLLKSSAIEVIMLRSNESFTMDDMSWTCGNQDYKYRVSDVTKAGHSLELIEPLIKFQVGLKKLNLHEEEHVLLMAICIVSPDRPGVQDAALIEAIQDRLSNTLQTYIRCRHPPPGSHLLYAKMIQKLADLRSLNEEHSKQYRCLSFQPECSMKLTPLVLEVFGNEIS
Procedure, shortened: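 Following 4 h attachment at 37C, VDR-bla cells (2,000 per well) received DMSO-dissolved compounds or controls. After 16 h incubation, LiveBLAzer B/G FRET substrate was added and fluorescence read 2 h later at room temperature.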

[6] = target: Vitamin D3 receptor (Homo sapiens) (UniProt P11473); assay: qHTS assay to identify small molecule antagonists of the vitamin D receptor (VDR) signaling pathway (AID 743223; active = well fitted inhibition curve with a large enough effect in the signal ratio in the repeat runs, not every such curve was filed as active; the % refers to the signal ratio)
Procedure, shortened: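 Agonist 1alpha,25-dihydroxyvitamin D3 (3 nM in well) was added with each compound to VDR-bla cells preincubated 4 h. Cells stood 16 h at 37C, then FRET substrate 2 h at room temperature; fluorescence intensity recorded.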

[7] = target: Bile acid receptor (Homo sapiens) (UniProt Q96RI1); assay: qHTS assay to identify small molecule antagonists of the farnesoid-X-receptor (FXR) signaling pathway (AID 743217; active = well fitted inhibition curve with a large enough effect in the signal ratio in the repeat runs, not every such curve was filed as active; the % refers to the signal ratio)
Chain of Bile acid receptor (Homo sapiens) (Q96RI1 whole entry, looked up): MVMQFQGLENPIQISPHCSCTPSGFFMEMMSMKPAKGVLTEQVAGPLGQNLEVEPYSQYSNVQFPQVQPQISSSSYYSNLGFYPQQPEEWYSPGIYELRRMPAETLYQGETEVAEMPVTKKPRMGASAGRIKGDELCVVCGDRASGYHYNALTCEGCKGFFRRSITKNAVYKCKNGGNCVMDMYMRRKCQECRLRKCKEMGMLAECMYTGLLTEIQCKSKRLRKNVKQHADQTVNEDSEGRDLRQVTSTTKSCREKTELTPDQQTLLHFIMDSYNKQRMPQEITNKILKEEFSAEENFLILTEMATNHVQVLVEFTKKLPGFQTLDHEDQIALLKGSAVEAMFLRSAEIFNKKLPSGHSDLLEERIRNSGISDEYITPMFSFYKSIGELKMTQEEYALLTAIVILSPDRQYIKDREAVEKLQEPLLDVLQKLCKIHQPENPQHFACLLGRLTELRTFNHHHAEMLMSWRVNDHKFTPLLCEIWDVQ
Procedure, shortened: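 FRET fluorescence after 2 h room-temperature LiveBLAzer loading gives the readout. Prior step: FXR-bla HEK 293T cells, seeded and incubated 5 h, received test compounds plus 50 uM final CDCA for 16 h at 37 °C.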

[8] = target: Bile acid receptor (Homo sapiens) (UniProt Q96RI1); assay: qHTS assay to identify small molecule agonists of the farnesoid-X-receptor (FXR) signaling pathway (AID 743220; active = well fitted activation curve with a large enough effect in the signal ratio in the repeat runs, not every such curve was filed as active; the % refers to the signal ratio)
Procedure, shortened: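 FXR-UAS-bla HEK 293T cells carrying a UAS-driven beta-lactamase reporter were plated for 5 h at 37C/5% CO2, then exposed to DMSO-dissolved Tox21 10K compounds for 16 h at 37C. A LiveBLAzer B/G FRET substrate was loaded for 2 h at room temperature before fluorescence reading.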

Measured: Potency

CC1(C)O[C@@H]2C[C@H]3[C@@H]4CCC5=CC(=O)C=C[C@]5(C)[C@H]4[C@@H](O)C[C@]3(C)[C@]2(C(=O)CO)O1
not listed: [7] | [8]
inactive: all other assays above

O=S1OCCO1
not listed: [7] | [8]
inactive: all other assays above

N#C[C@@H]1C[C@@H]2C[C@@H]2N1C(=O)[C@@H](N)C12CC3CC(CC(O)(C3)C1)C2
not listed: [2] | [6]
inactive: all other assays above
